# Assay outcomes as filed in PubChem BioAssay.
# NSD2 inh = NSD2 (human) methyltransferase inhibition | O96028 | NSD2 peptide methylation, AlphaScreen, 120 min | inhibition, % at 12.5 µM | 0.54% of 310,000 active; in the data active = inhibition above about 50%
# CASP6 VEID inh = caspase-6 (human) enzyme inhibition. P55212. purified caspase-6, Z-VEID-R110 cleavage fluorescence. inhibition, % at 12.5 µM. 0.53% of 350,000 active. AID 686996;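 active = mean inhibition across replicates at least about 35%, with every replicate also reaching that limit, limit read from the data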
# HDAC3 inh = human HDAC3 inhibition. 0.15% of 320,000 active. inhibition, % at 8.3 µM. recombinant HDAC3, fluorogenic peptide/trypsin coupled, fluorescence; in the data active = inhibition above about 26%, passing the limit was not always enough
# LANA DNA inh = inhibitors of KSHV LANA C-terminal domain DNA binding; inhibition, % at 9 µM; MBP-C-LANA/FAM-LBS DNA binding, fluorescence polarization; 0.078% of 340,000 active; AID 504423;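 active = highest replicate inhibition at or above 60% at 9 µM, even if other replicates fall short; inactive = all replicates below 60% inhibition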
# Glyco luc inh = blocks N-linked glycosylation in D54 reporter cells; reporter increase, % at 12.5 µM; D54 ERlucT glycosylation luciferase reporter, 24 h; percent of 100 nM tunicamycin response; AID 588692; 0.23% of 360,000 active;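 active = mean luciferase reporter signal, scaled so untreated is 0 and the glycosylation-blocking control 100, at or above a set limit in every replicate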;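 also: luciferase carries N-glycosylation sites so blocking glycosylation raises the light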
# Keap1-Nrf2 PPI = disrupts human Keap1 binding to Nrf2 peptide; Keap1 Kelch-Nrf2 peptide fluorescence polarization, 1536-well; inhibition, % at 9.4 µM; 0.15% of 340,000 active; AID 504523; in the data active = inhibition above about 12%;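 also: human Keap1 Kelch domain with fluorescein labeled Nrf2 9mer peptide probe; higher means more block of Keap1 binding to Nrf2 peptide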
# Target sequence (Q14145 whole entry, looked up, the tested form may be a part): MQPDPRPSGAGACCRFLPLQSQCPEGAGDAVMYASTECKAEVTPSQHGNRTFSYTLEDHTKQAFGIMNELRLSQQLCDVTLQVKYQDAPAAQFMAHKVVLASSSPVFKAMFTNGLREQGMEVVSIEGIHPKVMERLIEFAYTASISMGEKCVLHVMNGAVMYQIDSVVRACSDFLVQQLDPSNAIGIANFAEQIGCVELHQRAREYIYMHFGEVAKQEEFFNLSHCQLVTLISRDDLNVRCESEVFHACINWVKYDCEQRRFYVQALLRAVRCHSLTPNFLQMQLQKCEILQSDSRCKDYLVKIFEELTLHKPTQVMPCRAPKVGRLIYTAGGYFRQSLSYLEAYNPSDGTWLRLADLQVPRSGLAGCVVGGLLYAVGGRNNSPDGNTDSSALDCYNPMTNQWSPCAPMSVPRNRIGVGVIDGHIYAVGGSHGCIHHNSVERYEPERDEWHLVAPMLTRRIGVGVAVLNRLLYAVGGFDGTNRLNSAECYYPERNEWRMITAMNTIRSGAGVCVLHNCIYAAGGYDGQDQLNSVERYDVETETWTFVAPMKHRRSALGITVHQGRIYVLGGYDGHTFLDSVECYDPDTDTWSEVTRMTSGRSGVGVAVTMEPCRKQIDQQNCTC
# Numbers stand for hits; - = inactive; ? = inconclusive; . = not tested or not shown. Rows were chosen to be rich in hits. Some 1.1% of all compounds tested hit in one or more screens of this group.
SMILES,NSD2 inh,CASP6 VEID inh,HDAC3 inh,LANA DNA inh,Glyco luc inh,Keap1-Nrf2 PPI
C[C@@H]1CN([C@H](C)CO)S(=O)(=O)c2ccc(/C=C/c3ccccc3)cc2O[C@@H]1CN(C)C,.,-,.,.,.,.
COc1cc(N)c(Cl)cc1C(=O)NC1CCN(Cc2ccccc2)CC1,.,49,.,-,-,-
CCC(=O)N1CC2(C1)CN(Cc1ccc3c(c1)OCO3)[C@@H](CO)c1c2c2ccc(OC)cc2n1C,.,-,.,.,.,.
COc1ccccc1-c1ccc2n(c1=O)C[C@H]1[C@H](CO)[C@@H](C(=O)N3CCN(C)CC3)[C@@H]2N1CC1CC1,.,-,.,.,.,.
CC(=O)N(C)c1ccc(NC(=O)Cc2cccs2)cc1,-,38,-,-,-,-
C[C@H](CO)N1C[C@H](C)[C@@H](CN(C)Cc2ccc3c(c2)OCCN3C)OCc2ccccc2-c2c(n(C)c3ccccc23)C1=O,.,-,.,.,.,.
C[C@H](CO)N1C[C@H](C)[C@@H](CN(C)C(=O)Nc2cccc3ccccc23)Oc2c(NC(=O)Nc3ccccc3)cccc2C1=O,.,-,.,.,.,.
Clc1ccccc1Nc1nc(NCc2ccccc2)nc2ccsc12,-,-,.,.,-,.
CN1CCN(C(=O)C[C@@H]2CC[C@H](NC(=O)Nc3ccccc3F)[C@@H](CO)O2)CC1,.,-,.,.,.,.
O=C(/C=C/c1ccccc1)c1ccccc1,.,.,-,-,-,-
CCCOc1ccc(F)cc1-c1cc(C(=O)Nc2ccc(OC)c(OC)c2)[nH]n1,-,-,.,.,-,.
CCCNC(=O)C[C@H]1C[C@H]2c3cc(N(C)C)ccc3O[C@H]2[C@H](CO)O1,.,-,.,.,.,.
COc1ccc(Br)cc1/C=C(\C(=O)O)c1ccc(S(=O)(=O)N2CCCCC2)s1,-,37,-,-,-,-
C[C@@H]1CN([C@@H](C)CO)C(=O)c2cc(C3=CCCCC3)cnc2O[C@H]1CN(C)C(=O)CN1CCOCC1,.,-,.,.,.,.
O=C1NN(c2ccccc2)C(=O)/C1=C\c1coc2ccc(O)cc2c1=O,-,39,-,-,-,-
COc1ccc(O)c(C(=O)c2cnn(C(=O)c3cccc(N(C)C)c3)c2)c1,-,-,30,-,-,-
O=C(O)c1ccc(NC(=O)C2CCN(S(=O)(=O)c3ccc4c(c3)OCCO4)CC2)cc1,-,-,.,.,-,.
CC(OC(=O)c1cc(O)c2ccccc2c1O)C(=O)Nc1ccc(C(N)=O)cc1 (stereo unspecified),.,83,-,-,-,-
O=C(C1=C(O)C(=O)N(c2nc3ccc(Cl)cc3s2)C1c1ccco1)c1ccco1 (stereo unspecified),-,88,-,-,-,-
OCc1ccccc1-c1nc(NCc2ccccc2)nc2ccsc12,-,42,.,.,-,.
N#Cc1c(SCC(=O)Nc2nc3ccc(Br)cc3s2)sc2c(O)cc(=O)[nH]c12,.,-,-,-,-,-
CC(C)=C1C(=O)NN(c2ccc(F)c(Cl)c2)C1=O,-,68,-,-,-,-
COc1ccc(C(=O)C=Cc2ccc(OCc3ccccc3)c(OC)c2)cc1OC,-,-,.,.,51.5,.
CCC(=O)Nc1ccc2c(c1)C(=O)N(C)[C@@H]1CC[C@@H](CC(=O)N3CCCCC3)O[C@H]1CO2,.,-,.,.,.,.
O=C(NCC1CCCO1)c1ccc([N+](=O)[O-])o1 (stereo unspecified),-,-,-,-,-,-
SMILES,NSD2 inh,CASP6 VEID inh,HDAC3 inh,LANA DNA inh,Glyco luc inh,Keap1-Nrf2 PPI
CC(C)(C)[S@](=O)N1Cc2cc(C(=O)N3CCCCC3)nc(-c3cccc(-c4ccc(C#N)cc4)c3)c2[C@@H]1CCO,.,-,.,.,.,.
O=C(O)Cc1ccc(C(=O)CSc2ccccc2)s1,-,49,-,-,-,-
Cc1ccc(OCC(=O)Nc2cc(S(=O)(=O)N3CCCCC3)ccc2N2CCN(C)CC2)c(C)c1,-,-,-,-,-,-
O=[N+]([O-])c1ccc(Nc2ccccc2)c2nonc12,-,-,-,-,-,-
CC(=O)c1cccc(Nc2cc(C)nc3c(C)cc(C)cc23)c1,-,.,-,-,67,-
O=c1cc(N=Nc2ccc(Cl)cc2)[nH]c(=O)[nH]1,-,-,-,-,70,-
O=C(Nc1nc2ccsc2c(=O)s1)c1ccco1,-,37,-,.,-,.
C1=C(c2ccc(-c3ccccc3)cc2)Nc2ncnn2C1c1ccco1 (stereo unspecified),.,.,.,-,-,-
O=C(/C=C/c1ccccc1)c1ccc2c3c(cccc13)CC2,-,.,-,-,46.6,-
CC[C@H](C)Cc1cn([C@@H](CCCN=C(NC(=O)OC(C)(C)C)NC(=O)OC(C)(C)C)C(=O)NCCCCCCCCCCC(=O)N2CCN(C(=O)OC(C)(C)C)CC2)nn1,.,.,28,-,-,-
O=C(c1ccccc1F)N1CCN(S(=O)(=O)c2ccc3c(c2)OCCO3)CC1,.,-,31.9,-,-,-
O=C(NCCc1ccc(F)cc1)c1coc(=O)c(Br)c1,-,-,-,-,-,-
O=C(N[C@@H]1CC[C@H](CCn2cc(C3(O)CCCC3)nn2)O[C@H]1CO)C1CCCC1,.,-,.,.,.,.
CC=Cc1ccc2n(c1=O)C[C@@H]1[C@@H](CO)[C@H](C(=O)NCC3CC3)[C@H]2N1C(=O)CC (mixture of isomers),.,-,.,.,.,.
Cc1cc(N2C(=O)C=CC2=O)c([N+](=O)[O-])cc1C,.,.,-,-,-,-
CN1N=C(C(C)(C)C)CSC1=Nc1ccccc1,-,36.8,-,-,-,-
COc1ccc(S(=O)(=O)Nc2cccc3c2O[C@@H](CN(C)C(=O)Nc2ccccc2)[C@H](C)CN([C@@H](C)CO)C3=O)cc1,.,-,.,.,.,.
C[C@]1(O)CC(=O)C=C[C@H]1Nc1ccccc1,.,-,.,-,44,-
Cn1cnc([N+](=O)[O-])c1Sc1nc2ccccc2[nH]1,-,-,-,.,29,.
Cc1ccc(SCC(=O)c2ccc(CC(=O)O)s2)cc1,-,65,-,.,-,.
O=c1cc(-c2ccc(Cl)cc2)oc(=O)[nH]1,-,-,-,-,-,-
COc1cccc2c1C(=O)c1c(O)c3c(c(O)c1C2=O)CC(O)(C(C)=O)CC3OC1CC(O)C(O)C(C)O1 (stereo unspecified),.,-,.,110.5,-,19.6
COc1ccc(-c2nc(C(N)=O)c3[nH]c(=O)n(-c4cccc(Cl)c4)c3n2)cc1OC,-,.,.,-,35.7,-
COc1ccc2sc(-c3ccccc3OC)c(C#CC(C)(C)O)c2c1,.,-,-,70,-,-
COc1ccc(S(=O)(=O)N2CCOC23CCN(S(=O)(=O)c2ccc(F)cc2)CC3)cc1,-,-,-,-,-,-
CSc1ccccc1OCc1cc(C(=O)N2CCc3c(Cl)cccc3C2)no1,-,64,?,-,-,-
O=C(c1cccnc1)N1C[C@@H]2[C@H](c3ccccc31)[C@@H](CO)N2C(=O)C1CC1,.,-,.,.,.,.
